# Pf Dd2 growth: blocks in vitro growth of P. falciparum Dd2; P. falciparum Dd2 growth, SYBR Green, 72 h; Potency, µM (highest dose often 28.9 µM), for inactives: top-dose activity, negative = inhibition, actives largely listed as inhibitors; 120,000 tested, 4.3% active; AID 1347417; active means well fitted inhibition curve with a large enough effect;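 further: plate controls were DMSO vehicle for no effect and reference drug for full effect; nearly all actives have a fitted effect of over 65% in size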
#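 Readout: SYBR Green fluorescence, 485 nm excitation, 535 nm emission, after ~16 h lysis at 37C. Before that, Dd2-infected red cells (2.5% hematocrit) grew 72 h with compound, 29 uM top final concentration.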
# * = called active by the depositor; i = inactive; [ ] = remark or other dose. Only a selection was taken, and hits are over-represented in it overall. Potency means the concentration at half of the fitted maximal effect.
SMILES,Pf Dd2 growth
O=C1CCN(S(=O)(=O)c2ccccc2)CCCN(S(=O)(=O)c2ccc3c(c2)CCC3)CCN1,3.5µM*
COc1ccc(C(=O)Nc2noc3ccccc23)cc1,6%
Clc1ccc(-c2cc3c(cn2)CN(Cc2ccncc2)CCN3)cc1,i
Cc1cnc(=O)[nH]c1SCC(=O)Nc1nc2ccccc2s1,8%
CC(=O)c1cc(C(=O)N2CCC3(CC2)Nc2ccccc2NC3=O)[nH]n1,1%
CCC(C)NC(=O)c1ccc2c(c1)N(Cc1ccccc1)C(=O)c1ccccc1S2 (stereo not given),-30%
O=C(CCc1ccnc(N2CCCC2)c1)N1CCN(c2cccc(Cl)c2)CC1,5µM*
Cc1cccc(NC(=O)N2CCCC(Cc3noc(C4CC4)n3)C2)c1 (stereo not given),1%
CCc1ccc(-c2nc(CSCC(=O)N3CCN(c4ccc(F)cc4)CC3)c(C)o2)cc1,i
Cc1ccc(Cn2c(C(=O)O)c(CNC3CCCC3)c3ccc(C)cc32)cc1,i
CCCCOc1ccc(-c2nonc2NC(=O)c2ccco2)cc1,42%
CN1CC2(CCN(C(=O)Nc3ccc4c(c3)OCCO4)CC2)CC1C(=O)N1CCOCC1 (stereo not given),-1%
CS(=O)(=O)N1CCC2(CCC(=O)N(CC3CCCO3)C2)CC1 (stereo not given),-8%
Cc1cccc(C)c1NC(=O)c1ccc2c(c1)N(Cc1cccc(Cl)c1)C(=O)c1ccccc1S2=O (stereo not given),-16%
CC(C)NC(=O)C[C@@H]1C[C@H]2O[C@H](CNC(=O)N3CCOCC3)[C@@H](O)[C@H]2O1,9%[44.1 µM]
COc1cccc([S+](=O)([O-])N2CCC(N3CCCOC3=O)CC2)c1,14%
Cc1nc2ccc(S(=O)(=O)NCC(=O)Nc3ccc(C)c(Cl)c3)cc2s1,i
c1ccc(CN2CCNc3cc(-c4ccncc4)ncc3C2)cc1,-26%[44.1 µM]
CN(C)CC(=O)Nc1ccc(C(=O)N2CCCC3(CCNC3)C2)cc1 (stereo not given),-9%
Cc1ccc(CNC(=O)N2CC(Oc3cccc(-c4nc(C)no4)c3)C2)cc1,7%[5.79 µM]
COC1CCOC2(CCN(S(=O)(=O)c3ccccc3C)CC2)C1 (stereo not given),-5%
O=C(C1CCCCC(=O)N1Cc1ccccc1)N1CCCC1 (stereo not given),43%
CC(C)C1CN(C(=O)CNC(=O)N(C)C)CCCN1Cc1ccc(F)cc1 (stereo not given),-19%
Cc1noc(C)c1Cn1cnc(-c2ccccc2)c1-c1ccc(CO)o1,-11%
CN(C)C[C@@H]1CN(S(C)(=O)=O)C[C@H]1NC(=O)Cc1ccc(F)cc1,67%
SMILES,Pf Dd2 growth
O=C(/C=C/c1ccc(F)cc1)Nc1nc2n(n1)C(c1ccc(Cl)cc1)C=C(c1ccccc1)N2 (stereo not given),11µM*
CS(=O)(=O)N1CCC(C2CCN(Cc3ccc(Br)o3)C2)CC1 (stereo not given),4.5µM*
Cc1noc(-c2ccn3c(CNC(=O)c4ccccc4F)nnc3c2)n1,i
Cc1cc(CN2CCC3(CC2)CCN(C(=O)c2ccccn2)CC3CO)on1 (stereo not given),-10%
CCOc1ccc(NCc2cccn2-c2nnc(N3CCC(C(=O)NCCc4ccc(OCC)c(OCC)c4)CC3)s2)cc1,6.3µM*
CCNC(=O)NCCc1ncc(C)n1CC1CC1,3%
NC(=O)c1ccccc1NC(=O)CN1c2ccccc2S(=O)(=O)c2ccccc21,10µM*
Cc1cccc2nc(-c3ccccn3)c(Nc3ccccc3)n12,7.1µM*
O=C(CCC[C@H]1NC[C@@H]2CC1CN(Cc1ccccc1)C2)N1CCCC1,-6%
CC(C)CN(Cc1cnn(C)c1)C(=O)C1CCN(C(=O)C2CCC2)CC1,-6%
O=c1c2cc3c(cc2n(Cc2cccc(Cl)c2)c(=O)n1Cc1nc(-c2ccccc2)no1)OCO3,16%
CCOc1ccc(-c2cc3c(=O)n(CCNC(=O)c4ccc(OC)cc4)ccn3n2)cc1,i
O=C(C[C@H]1NC(=O)c2ccccc2NC1=O)Nc1ccccc1Cl,-28%
Cc1ccccc1Nc1c(-c2ccccc2O)nc2sccn12,i
COc1ccccc1NC(=O)C1=C(C)Nc2ncnn2C1c1ccccc1C(=O)O (stereo not given),1.3µM*
Cc1cccc(C(=O)N2CCC(n3cc(-c4nc(C)no4)nn3)CC2)c1,-6%
CNC(=O)c1ccc(Nc2nnc(-c3ccc(C)c(S(=O)(=O)N(C)C)c3)c3ccccc23)cc1,-11%
COCCn1c(C)cc(C(=O)N2C[C@@H](CO)[C@H](c3ccccn3)C2)c1C,12%
O=c1[nH]c(N2CCc3ccccc3C2)nc2c1CCN(Cc1ccncc1)CC2,i[5.79 µM]
O=C(COc1ccc(-c2nnc3n2CCCC3)cc1)Nc1ccccc1,7.9µM*
COc1ccccc1CC(=O)N1CC[C@@H]2NC(=O)[C@H]3C[C@H](NC(=O)C4CCCC4)CN3C(=O)[C@H]21,-7%
O=C(c1ccncc1)N1CCC2(CC1)CN(c1ncccn1)CC2CO (stereo not given),i
COc1ccc(CCc2nc3nccc(-c4ccc(OC)cc4F)n3n2)cc1,i
CCc1ccc(S(=O)(=O)c2nnn3c2nc(Nc2ccc(F)cc2)c2cc(Cl)ccc23)cc1,1.3µM*
O=C1CCN(C2CCN(Cc3nc(COc4ccccc4)no3)CC2)CCN1,-13%
SMILES,Pf Dd2 growth
CCOC(=O)c1oc2ccc(S(=O)(=O)NCC3Cn4cccc4C(=O)N3C)cc2c1C (stereo not given),13µM*
CC1=C[C@@H](CNC(=O)c2cnccn2)[C@H](C(C)C)C[C@H]1CC(=O)N1CCOCC1,i
Cc1cccc(OCC2(CNCC3CC3)C[C@@H](O)[C@@H](O)C2)n1 (stereo not given in full),i
CN(C)c1ccc(C(=O)N2CCC[C@H]2c2nc(-c3ccccc3)no2)cc1,0%
CC1CCCN(C(=O)c2ccc(CSc3nc4ccncc4n3Cc3ccccc3)cc2)C1 (stereo not given),11µM*
CC(C)(C)C(=O)N1CCC2(CC1)CC(c1ccccc1)C(=O)N(C1CC1)C2 (stereo not given),-12%
Cc1nc2cccnc2n1CC1CCCN(S(=O)(=O)c2ccc(F)c(F)c2)C1 (stereo not given),-17%
CCC[C@@H]1CN(C(=O)c2ccc(-c3ccc(C)o3)cc2)C[C@H]1NC(C)=O,-1%
CN1C(=O)C(c2ccccc2)CC12CCN(S(C)(=O)=O)CC2 (stereo not given),-7%
Cc1cc2ncc(C(=O)NC(C)c3ccc(F)cc3)cn2n1 (stereo not given),-7%[44.1 µM]
O=C(NCc1cccs1)c1ccc(CN2C(=O)NC3(CCOCC3)C2=O)cc1,-5%
CCC(C)NC(=O)C(NC(=O)c1ccc(C)cc1)C1CCN(C(=O)C(C)C)CC1 (stereo not given),-12%
O=C(N[C@@H]1CN(c2ncccn2)C[C@H]1CO)c1ccncc1,25%
COc1ccc(CCN2CC(NC(=O)Cn3ccc(C)n3)CC2=O)cc1 (stereo not given),-7%
O=C(N[C@H]1CCN2C(=O)N(c3cccc4nsnc34)C(=O)[C@@H]2C1)c1ccnc(Cl)c1,i
COc1cccc(C(=O)N2CCC(C(NC(=O)c3ccccc3)C(=O)NCc3ccco3)CC2)c1 (stereo not given),8.9µM*
